Laboratory results reported in PubChem BioAssay (NCI).
This is part of a sample that, as a whole, favours compounds with a hit. Of some 79,000 tested, about 15% had one in any assay. Active and inactive are the calls of the source. Cut-off read from the data, not from the text of the source: active = growth inhibition above about 70%; inactive = the rest.

Key:
[1] = NCI Yeast Anticancer Drug Screen. Data for the rad52 strain (AID 147);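 note: 0% = growth of vehicle-treated control cultures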; conditions: S. cerevisiae rad52 mutant growth inhibition, hits give high values
Method in brief: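 Here a repair-compromised yeast strain receives each compound; its growth is then quantified and normalised to vehicle-only controls.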

[2] = NCI Yeast Anticancer Drug Screen. Data for the wt1 strain (AID 149);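 note: 0% = growth of vehicle-treated wt1 cultures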; conditions: S. cerevisiae wt1 strain (SPY 50644) growth inhibition, hits give high values
Method in brief: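 Using yeast strain wt1, compound-induced growth inhibition was determined against vehicle-treated cultures.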

[3] = NCI Yeast Anticancer Drug Screen. Data for the rad50EPP+ strain (AID 151);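 note: 0% = growth of vehicle-treated control cultures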; conditions: S. cerevisiae rad50 mutant strain, hits give high values
Method in brief: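 Read-out is yeast growth inhibition relative to vehicle; cells used were the rad50EPP+ strain.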

[4] = NCI Yeast Anticancer Drug Screen. Data for the mgt1 strain (AID 153); conditions: S. cerevisiae mgt1 mutant growth inhibition, hits give high values
Method in brief: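 Measured: inhibition of mgt1 yeast growth by compound, normalized to vehicle-treated cultures.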

[5] = NCI Yeast Anticancer Drug Screen. Data for the rad50 strain (AID 155);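 note: 0% = growth of vehicle-only cultures of the same strain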; conditions: S. cerevisiae rad50 strain growth inhibition, hits give high values
Method in brief: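 Relative growth inhibition (compound vs vehicle) was measured in yeast with a defined repair-gene alteration.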

[6] = NCI Yeast Anticancer Drug Screen. Data for the mec2-1 strain (AID 157); conditions: S. cerevisiae mec2-1 strain, hits give high values
Method in brief: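 Using mec2-1 yeast: add compound, measure growth, express inhibition versus vehicle-treated cultures.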

[7] = NCI Yeast Anticancer Drug Screen. Data for the rad14 strain (AID 159);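 note: 0% = growth of vehicle-treated control cultures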; conditions: S. cerevisiae rad14 strain growth inhibition, hits give high values
Method in brief: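 Screen for anticancer potential: a yeast strain altered in DNA damage repair is grown with compound, and reduced growth is quantified against vehicle controls.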

[8] = NCI Yeast Anticancer Drug Screen. Data for the sgs1 mgt1 strain (AID 161);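 note: 0% = growth of cultures given vehicle only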; conditions: S. cerevisiae sgs1 mgt1 strain, hits give high values
Method in brief: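 This yeast growth screen uses a strain with defined DNA-repair lesions; compound-treated growth is compared with vehicle-treated growth.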

[9] = NCI Yeast Anticancer Drug Screen. Data for the CLN2oe strain (AID 163);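 note: 0% = growth of vehicle-only control cultures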; conditions: S. cerevisiae CLN2oe strain, hits give high values
Method in brief: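 Whole-cell yeast growth assay. A strain engineered for altered cell-cycle control received compound, and inhibition relative to vehicle-treated cultures was recorded.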

[10] = NCI Yeast Anticancer Drug Screen. Data for the cln2 rad14 strain (AID 165);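 note: 0% = growth equal to vehicle treated cultures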; conditions: S. cerevisiae cln2 rad14 strain, hits give high values
Method in brief: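 Yeast strain cln2 rad14, bearing defects in cell cycle control and DNA repair, serves as the test system; values reflect growth inhibition compared with vehicle.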

[11] = NCI Yeast Anticancer Drug Screen. Data for the bub3 strain (AID 167); conditions: S. cerevisiae bub3 mutant strain, hits give high values
Method in brief: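 Screening used yeast with an engineered genetic alteration affecting cell cycle control. Compound-exposed cultures were compared with vehicle cultures, and reduced growth was taken as inhibition.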

[12] = NCI Yeast Anticancer Drug Screen. Data for the wt2 strain (AID 169);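 note: 0% = growth of vehicle-treated yeast cultures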; conditions: S. cerevisiae wt2 strain growth inhibition, hits give high values
Method in brief: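 Treated yeast vs. vehicle-treated yeast: growth inhibition determined.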

[13] = NCI Yeast Anticancer Drug Screen. Data for the mlh1 strain (AID 171);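 note: 0% = growth of vehicle-treated control cultures of the same strain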; conditions: S. cerevisiae mlh1 strain growth inhibition, hits give high values
Method in brief: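 A yeast strain with a defined genetic lesion serves as the test organism. Cultures receive compound or vehicle, and growth is measured.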

[14] = NCI Yeast Anticancer Drug Screen. Data for the sgs1 strain (AID 173);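 note: 0% = growth of vehicle-only control cultures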; conditions: S. cerevisiae sgs1 mutant, hits give high values
Method in brief: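 A genetically defined yeast mutant is incubated with the test compound, and its growth is compared to that of the same strain given vehicle.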

[15] = NCI Yeast Anticancer Drug Screen. Data for the mlh1 rad18 strain (AID 175); conditions: S. cerevisiae mlh1 rad18 strain growth inhibition, hits give high values
Method in brief: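 Steps: expose repair-defective yeast to compound; measure growth; express inhibition against vehicle-treated controls.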

[16] = NCI Yeast Anticancer Drug Screen. Data for the rad18 strain (AID 177); conditions: S. cerevisiae rad18 mutant growth inhibition, hits give high values
Method in brief: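 Measured value is growth inhibition of a yeast strain bearing a DNA repair alteration, referenced to vehicle-treated cells.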

[17] = at 5.0 µM (retest, dose inferred, filed as 0.5)
[18] = at 50.0 µM (retest, dose inferred, filed as 5.0)

Measured: growth inhibition

CCCCCCCCN1COCC(COc2ccccc2C)OC1 (stereo not drawn)
inactive: [1]; at 1.2 µM -3% | [1]; at 3.7 µM 0% | [1]; at 11.0 µM 1% | [1]; at 33.0 µM 13% | [2]; at 1.2 µM -1% | [2]; at 3.7 µM -1% | [2]; at 11.0 µM 2% | [2]; at 33.0 µM 8% | [3]; at 1.2 µM -7% | [3]; at 3.7 µM -4% | [3]; at 11.0 µM -2% | [3]; at 33.0 µM 11% | [3]; at 100.0 µM 18% | [4]; at 1.2 µM -1% | [4]; at 3.7 µM -2% | [4]; at 11.0 µM 0% | [4]; at 33.0 µM 5% | [5]; at 1.2 µM -2% | [5]; at 3.7 µM -4% | [5]; [17] 0% | [5]; at 11.0 µM 3% | [5]; at 33.0 µM 5% | [5]; [18] 5% | [6]; at 1.2 µM -4% | [6]; at 3.7 µM -4% | [6]; [17] 3% | [6]; at 11.0 µM -6% | [6]; at 33.0 µM 2% | [6]; [18] -7% | [7]; at 1.2 µM 0% | [7]; at 3.7 µM 1% | [7]; at 11.0 µM 1% | [7]; at 33.0 µM 22% | [8]; [17] -1% | [8]; [18] 1% | [9]; at 1.2 µM -4% | [9]; at 3.7 µM 0% | [9]; at 11.0 µM -58% | [9]; at 33.0 µM 9% | [10]; [17] 20% | [10]; [18] 44% | [10]; at 50.0 µM 55.2% | [11]; at 1.2 µM -9% | [11]; at 3.7 µM -7% | [11]; [17] -25% | [11]; at 11.0 µM 5% | [11]; at 33.0 µM 15% | [11]; [18] 1% | [12]; at 1.2 µM -1% | [12]; at 3.7 µM 0% | [12]; at 11.0 µM 0% | [12]; at 33.0 µM 13% | [13]; at 1.2 µM -1% | [13]; at 3.7 µM 0% | [13]; at 11.0 µM 0% | [13]; at 33.0 µM -17% | [14]; at 1.2 µM -3% | [14]; at 3.7 µM -2% | [14]; at 11.0 µM 0% | [14]; at 33.0 µM 22% | [15]; [17] -8% | [15]; [18] -2% | [16]; at 1.2 µM -15% | [16]; at 3.7 µM -4% | [16]; at 11.0 µM 4% | [16]; at 33.0 µM 11%
active: [1]; at 100.0 µM 99% | [2]; at 100.0 µM 96% | [4]; at 100.0 µM 99% | [5]; at 50.0 µM 97.3% | [5]; at 100.0 µM 99% | [6]; at 50.0 µM 85.3% | [6]; at 100.0 µM 99% | [7]; at 100.0 µM 99% | [8]; at 50.0 µM 93.3% | [9]; at 100.0 µM 99% | [11]; at 50.0 µM 76.5% | [11]; at 100.0 µM 98% | [12]; at 100.0 µM 99% | [13]; at 100.0 µM 99% | [14]; at 100.0 µM 99% | [15]; at 50.0 µM 95% | [16]; at 100.0 µM 99%

O=C1C=C(NCCc2cc(Br)c(O)c(Br)c2)C(=O)c2ncccc21
active: [1]; at 33.0 µM 89% | [1]; at 100.0 µM 94% | [2]; at 100.0 µM 95% | [3]; at 33.0 µM 82% | [3]; at 100.0 µM 90% | [4]; at 100.0 µM 94% | [5]; at 33.0 µM 88% | [5]; [18] 89% | [5]; at 50.0 µM 92.1% | [5]; at 100.0 µM 94%
inactive: [1]; at 1.2 µM 40% | [1]; at 3.7 µM 50% | [1]; at 11.0 µM 54% | [2]; at 1.2 µM 17% | [2]; at 3.7 µM 19% | [2]; at 11.0 µM 27% | [2]; at 33.0 µM 53% | [3]; at 1.2 µM 23% | [3]; at 3.7 µM 38% | [3]; at 11.0 µM 49% | [4]; at 1.2 µM 13% | [4]; at 3.7 µM 15% | [4]; at 11.0 µM 25% | [4]; at 33.0 µM 69% | [5]; at 1.2 µM 18% | [5]; at 3.7 µM 24% | [5]; [17] 1% | [5]; at 11.0 µM 44% | [6]; at 1.2 µM 6% | [6]; at 3.7 µM 21%
